# According to PubChem BioAssay (NCI):
# This is part of a sample that, as a whole, favours compounds with a hit. Of some 79,000 tested, about 15% had one in any assay. Unmarked numbers belong to inactive results. Activity calls are given as the source filed them. Cut-off read from the data, not from the text of the source: active = growth inhibition above about 70%; inactive = the rest.
# Assays:
# [1] = NCI Yeast Anticancer Drug Screen. Data for the rad52 strain (AID 147);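 note: 0% = growth of vehicle-treated control cultures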; conditions: S. cerevisiae rad52 mutant growth inhibition, active compounds read high
# How it was run: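 Here a repair-compromised yeast strain receives each compound; its growth is then quantified and normalised to vehicle-only controls.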
# [2] = NCI Yeast Anticancer Drug Screen. Data for the wt1 strain (AID 149);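 note: 0% = growth of vehicle-treated wt1 cultures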; conditions: S. cerevisiae wt1 strain (SPY 50644) growth inhibition, active compounds read high
# How it was run: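 wt1 yeast, compound-treated; % growth inhibition vs vehicle control.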
# [3] = NCI Yeast Anticancer Drug Screen. Data for the mgt1 strain (AID 153); conditions: S. cerevisiae mgt1 mutant growth inhibition, active compounds read high
# How it was run: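 Measured: inhibition of mgt1 yeast growth by compound, normalized to vehicle-treated cultures.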
# [4] = NCI Yeast Anticancer Drug Screen. Data for the rad50 strain (AID 155);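 note: 0% = growth of vehicle-only cultures of the same strain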; conditions: S. cerevisiae rad50 strain growth inhibition, active compounds read high
# How it was run: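 Genetically altered yeast (DNA repair pathway); compound treatment; growth inhibition vs vehicle ctrl.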
# [5] = NCI Yeast Anticancer Drug Screen. Data for the mec2-1 strain (AID 157); conditions: S. cerevisiae mec2-1 strain, active compounds read high
# How it was run: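 Using mec2-1 yeast: add compound, measure growth, express inhibition versus vehicle-treated cultures.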
# [6] = NCI Yeast Anticancer Drug Screen. Data for the rad14 strain (AID 159);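 note: 0% = growth of vehicle-treated control cultures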; conditions: S. cerevisiae rad14 strain growth inhibition, active compounds read high
# How it was run: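 Test compounds were applied to a repair-deficient yeast strain. Its growth was then compared with that of cultures given vehicle alone, and inhibition was expressed relative to those controls.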
# [7] = NCI Yeast Anticancer Drug Screen. Data for the sgs1 mgt1 strain (AID 161);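 note: 0% = growth of cultures given vehicle only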; conditions: S. cerevisiae sgs1 mgt1 strain, active compounds read high
# How it was run: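 This yeast growth screen uses a strain with defined DNA-repair lesions; compound-treated growth is compared with vehicle-treated growth.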
# [8] = NCI Yeast Anticancer Drug Screen. Data for the CLN2oe strain (AID 163);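 note: 0% = growth of vehicle-only control cultures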; conditions: S. cerevisiae CLN2oe strain, active compounds read high
# How it was run: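 Whole-cell yeast growth assay. A strain engineered for altered cell-cycle control received compound, and inhibition relative to vehicle-treated cultures was recorded.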
# [9] = NCI Yeast Anticancer Drug Screen. Data for the cln2 rad14 strain (AID 165);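 note: 0% = growth equal to vehicle treated cultures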; conditions: S. cerevisiae cln2 rad14 strain, active compounds read high
# How it was run: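 Yeast strain cln2 rad14, bearing defects in cell cycle control and DNA repair, serves as the test system; values reflect growth inhibition compared with vehicle.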
# [10] = NCI Yeast Anticancer Drug Screen. Data for the bub3 strain (AID 167); conditions: S. cerevisiae bub3 mutant strain, active compounds read high
# How it was run: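 Yeast carrying a defined mutation is treated with each compound, and growth is compared with that of vehicle-exposed cells to give inhibition.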
# [11] = NCI Yeast Anticancer Drug Screen. Data for the wt2 strain (AID 169);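 note: 0% = growth of vehicle-treated yeast cultures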; conditions: S. cerevisiae wt2 strain growth inhibition, active compounds read high
# How it was run: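 Treated yeast vs. vehicle-treated yeast: growth inhibition determined.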
# [12] = NCI Yeast Anticancer Drug Screen. Data for the mlh1 strain (AID 171);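 note: 0% = growth of vehicle-treated control cultures of the same strain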; conditions: S. cerevisiae mlh1 strain growth inhibition, active compounds read high
# How it was run: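 A yeast strain with a defined genetic lesion serves as the test organism. Cultures receive compound or vehicle, and growth is measured.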
# [13] = NCI Yeast Anticancer Drug Screen. Data for the sgs1 strain (AID 173);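 note: 0% = growth of vehicle-only control cultures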; conditions: S. cerevisiae sgs1 mutant, active compounds read high
# How it was run: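 A genetically defined yeast mutant is incubated with the test compound, and its growth is compared to that of the same strain given vehicle.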
# [14] = NCI Yeast Anticancer Drug Screen. Data for the mlh1 rad18 strain (AID 175); conditions: S. cerevisiae mlh1 rad18 strain growth inhibition, active compounds read high
# How it was run: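 Steps: expose repair-defective yeast to compound; measure growth; express inhibition against vehicle-treated controls.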
# [15] = NCI Yeast Anticancer Drug Screen. Data for the rad18 strain (AID 177); conditions: S. cerevisiae rad18 mutant growth inhibition, active compounds read high
# How it was run: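 Measured value is growth inhibition of a yeast strain bearing a DNA repair alteration, referenced to vehicle-treated cells.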
# [16] = at 5.0 µM (retest, dose inferred, filed as 0.5)
# [17] = at 50.0 µM (retest, dose inferred, filed as 5.0)
compound,measurement,setting,value
O=[N+]([O-])/C=C/c1cc2ccc3ccccc3c2[nH]1,growth inhibition,[1]; at 1.2 µM,27%
same,growth inhibition,[1]; at 3.7 µM,66%
same,growth inhibition,[1]; at 11.0 µM,83% (active)
same,growth inhibition,[1]; at 33.0 µM,88% (active)
same,growth inhibition,[1]; at 100.0 µM,88% (active)
same,growth inhibition,[2]; at 1.2 µM,9%
same,growth inhibition,[2]; at 3.7 µM,19%
same,growth inhibition,[2]; at 11.0 µM,41%
same,growth inhibition,[2]; at 33.0 µM,79% (active)
same,growth inhibition,[2]; at 100.0 µM,93% (active)
same,growth inhibition,[3]; at 1.2 µM,15%
same,growth inhibition,[3]; at 3.7 µM,55%
same,growth inhibition,[3]; at 11.0 µM,81% (active)
same,growth inhibition,[3]; at 33.0 µM,95% (active)
same,growth inhibition,[3]; at 100.0 µM,93% (active)
same,growth inhibition,[4]; at 1.2 µM,39%
same,growth inhibition,[4]; at 3.7 µM,70% (active)
same,growth inhibition,[4]; [16],63%
same,growth inhibition,[4]; at 11.0 µM,78% (active)
same,growth inhibition,[4]; at 33.0 µM,83% (active)
same,growth inhibition,[4]; [17],96% (active)
same,growth inhibition,[4]; at 50.0 µM,95.8% (active)
same,growth inhibition,[4]; at 100.0 µM,82% (active)
same,growth inhibition,[5]; at 1.2 µM,20%
same,growth inhibition,[5]; at 3.7 µM,33%
same,growth inhibition,[5]; [16],55%
same,growth inhibition,[5]; at 11.0 µM,63%
same,growth inhibition,[5]; at 33.0 µM,88% (active)
same,growth inhibition,[5]; [17],98% (active)
same,growth inhibition,[5]; at 50.0 µM,98.8% (active)
same,growth inhibition,[5]; at 100.0 µM,93% (active)
same,growth inhibition,[6]; at 1.2 µM,11%
same,growth inhibition,[6]; at 3.7 µM,27%
same,growth inhibition,[6]; at 11.0 µM,62%
same,growth inhibition,[6]; at 33.0 µM,88% (active)
same,growth inhibition,[6]; at 100.0 µM,91% (active)
same,growth inhibition,[7]; [16],88% (active)
same,growth inhibition,[7]; [17],97% (active)
same,growth inhibition,[7]; at 50.0 µM,98.7% (active)
same,growth inhibition,[8]; at 1.2 µM,0%
same,growth inhibition,[8]; at 3.7 µM,12%
same,growth inhibition,[8]; at 11.0 µM,31%
same,growth inhibition,[8]; at 33.0 µM,63%
same,growth inhibition,[8]; at 100.0 µM,87% (active)
same,growth inhibition,[9]; [16],-6%
same,growth inhibition,[9]; [17],83% (active)
same,growth inhibition,[9]; at 50.0 µM,97.2% (active)
same,growth inhibition,[10]; at 1.2 µM,12%
same,growth inhibition,[10]; at 3.7 µM,28%
same,growth inhibition,[10]; [16],50%
same,growth inhibition,[10]; at 11.0 µM,58%
same,growth inhibition,[10]; at 33.0 µM,86% (active)
same,growth inhibition,[10]; [17],96% (active)
same,growth inhibition,[10]; at 50.0 µM,98.8% (active)
same,growth inhibition,[10]; at 100.0 µM,91% (active)
same,growth inhibition,[11]; at 1.2 µM,26%
same,growth inhibition,[11]; at 3.7 µM,57%
same,growth inhibition,[11]; at 11.0 µM,87% (active)
same,growth inhibition,[11]; at 33.0 µM,95% (active)
same,growth inhibition,[11]; at 100.0 µM,93% (active)
same,growth inhibition,[12]; at 1.2 µM,25%
same,growth inhibition,[12]; at 3.7 µM,50%
same,growth inhibition,[12]; at 11.0 µM,83% (active)
same,growth inhibition,[12]; at 33.0 µM,93% (active)
same,growth inhibition,[12]; at 100.0 µM,93% (active)
same,growth inhibition,[13]; at 1.2 µM,39%
same,growth inhibition,[13]; at 3.7 µM,72% (active)
same,growth inhibition,[13]; at 11.0 µM,89% (active)
same,growth inhibition,[13]; at 33.0 µM,94% (active)
same,growth inhibition,[13]; at 100.0 µM,92% (active)
same,growth inhibition,[14]; [16],84% (active)
same,growth inhibition,[14]; [17],94% (active)
same,growth inhibition,[14]; at 50.0 µM,98% (active)
same,growth inhibition,[15]; at 1.2 µM,61%
same,growth inhibition,[15]; at 3.7 µM,86% (active)
same,growth inhibition,[15]; at 11.0 µM,90% (active)
same,growth inhibition,[15]; at 33.0 µM,92% (active)
same,growth inhibition,[15]; at 100.0 µM,87% (active)
